Measured values: the supplement of paper PMC3334620
The full ranking holds about 33,000 sequences; the median of “E-score (-0.5 to 0.5)” is about -0.041, and the highest 2% start at about 0.37. The sample as a whole holds a higher share of the highest values than the screen did.

Biological target: T1, Ecm22 (UniProt Q05958)
T1 sequence: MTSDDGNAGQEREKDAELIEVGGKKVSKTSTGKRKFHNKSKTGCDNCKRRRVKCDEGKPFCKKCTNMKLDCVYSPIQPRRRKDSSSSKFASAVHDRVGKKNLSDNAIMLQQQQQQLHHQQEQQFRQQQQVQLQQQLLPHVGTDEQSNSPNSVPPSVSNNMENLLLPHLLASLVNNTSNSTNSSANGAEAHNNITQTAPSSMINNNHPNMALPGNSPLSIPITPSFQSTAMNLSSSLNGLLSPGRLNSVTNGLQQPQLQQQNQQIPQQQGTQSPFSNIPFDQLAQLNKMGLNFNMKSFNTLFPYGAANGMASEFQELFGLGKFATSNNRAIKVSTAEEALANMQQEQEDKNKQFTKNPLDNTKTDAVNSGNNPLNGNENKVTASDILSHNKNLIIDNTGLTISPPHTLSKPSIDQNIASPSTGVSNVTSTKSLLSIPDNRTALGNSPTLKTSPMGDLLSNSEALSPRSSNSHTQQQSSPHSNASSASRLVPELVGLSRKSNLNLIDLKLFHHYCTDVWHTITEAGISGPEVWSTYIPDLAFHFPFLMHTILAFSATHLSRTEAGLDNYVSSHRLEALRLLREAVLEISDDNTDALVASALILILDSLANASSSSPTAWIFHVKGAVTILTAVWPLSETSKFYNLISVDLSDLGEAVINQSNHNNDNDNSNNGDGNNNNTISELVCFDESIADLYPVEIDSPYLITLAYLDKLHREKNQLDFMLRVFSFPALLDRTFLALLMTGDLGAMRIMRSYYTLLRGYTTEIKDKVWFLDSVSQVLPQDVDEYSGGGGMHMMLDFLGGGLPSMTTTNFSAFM
Assay: PBM E-score (8-mer binding enrichment) (E-score (-0.5 to 0.5)); higher = stronger / more preferred TF binding
Settings: protein concentration: 200 nM; construct: GST-full length
Procedure, shortened: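 Each ungapped eight-base word and its reverse complement, pooled, received an E-score from the Universal PBM Analysis Suite. Underlying scans, normalised with masliner, recorded fluorescent anti-GST bound to GST-tagged yeast transcription factors. These were applied at about 100-200 nM to universal all-10-mer Agilent arrays double-stranded by primer extension.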

Sequence | PBM E-score
AGTACTTA | 0.0475
CTCGCTTA | 0.41
GAGTCTAA | -0.115
CCGGTACA | 0.0868
ACCGTTTA | 0.432
GATATAAC | 0.156
ACTTTACA | -0.00715
CGTCGTGA | 0.117
GGTCTAAC | -0.0964
AAAATACG | 0.372
CCGACGTA | 0.208
GCACGGCA | -0.0485
TGCGACCA | 0.215
ACGAGTCG | 0.384
AGCAACGC | 0.0942
GGATCGGA | 0.159
CTAACGAC | 0.282
CTGTACGC | 0.314
CTTCGTCC | -0.243
CCTCGTCC | -0.238
AAACTGTC | -0.0481
GCATCGAA | 0.0551
ATCCTTTA | -0.159
CGCTCGGA | 0.252
CCGCTGAA | -0.00985

Sequence | PBM E-score
ACAACGAA | 0.257
AAGAGTAT | -0.113
CCTAGGAG | -0.239
GCACGAAA | 0.103
AGTATGAA | 0.0349
AGCCTGGC | -0.142
TGTTCTAA | -0.023
ACAGAAGT | -0.182
ACGGAGCC | -0.084
AACGTTCG | 0.217
CCATTTGC | -0.0821
ACGAGACA | 0.315
CCTACGAA | 0.192
CCACTCCG | 0.019
CCCTCGGA | 0.211
CGGTCGTA | 0.464
AAAACGAG | 0.362
ACGACAAG | 0.334
GCTCAGGA | -0.107
CTCGGTTC | 0.265
AGCTGAAA | -0.106
CAGGCTGC | -0.272
CGAACGGA | 0.24
CAATCGTA | 0.389
ACGAGTCT | 0.324

Sequence | PBM E-score
GGCATTCA | -0.0839
ATCGTTAA | 0.403
AATAGTTG | -0.116
AGTGTCCG | 0.0467
CCACGAGG | 0.00398
AGTATACA | 0.0981
GCTGCCTA | -0.101
AGAACGAC | 0.425
CCTTCGTC | 0.0674
GCTCGTGA | 0.171
ACGATCAG | 0.224
CCAAGGCA | -0.0888
CTATCGTC | -0.0492
GTCCGTCA | -0.131
CGAGTACA | 0.246
ATAACGAA | 0.185
ACAGACCA | -0.0504
ACCCCCGG | -0.189
AACTGCGG | 0.0437
ACGACGCT | 0.38
CCATGAGA | -0.118
ACCGGGCG | 0.0784
CGCCAGTC | 0.014
ACACGAAA | 0.224
AAGTACGT | 0.171

Sequence | PBM E-score
GCAGGCCA | -0.00078
ATGGTACG | 0.443
AACGATAG | 0.345
AAACGGGG | 0.361
AACGACAT | 0.434
GAGAACCA | -0.098
CTAGAAGA | -0.0952
ACGAGCTC | 0.39
CCCGCTGA | -0.32
ACCTTCGG | 0.188
AAATCGTA | 0.393
TCAAACAA | -0.155
AACGAAGT | 0.419
GTTAACGA | 0.408
ATACGGTC | 0.383
ACTCGTAA | 0.437
ACCCTCGA | -0.16
CCGATACG | 0.326
CTGACGTA | 0.132
CCGTATCC | 0.337
ACGAGAGC | 0.399
ACGACGCC | 0.33
CCACGGAG | -0.163
CACGATTC | 0.244
CGTACTGA | 0.32

Sequence | PBM E-score
CGAACAAA | 0.2
TCGTAAGA | 0.407
TCCGTAAA | 0.332
AAAGAAGT | -0.0866
ACATCGTA | 0.423
GTGACAGA | -0.0918
AATAAACA | 0.0258
GGTCGTGA | -0.0346
CTTCTAAA | -0.0244
ACTGGCAT | -0.182
GTCCCCCA | -0.157
CGCCGTAA | 0.26
AGTATACG | 0.433
AAAGAGGT | -0.244
AGTCCCAG | -0.0584
TGCGCAAA | -0.077
ACATACGC | 0.221
CATCAGCC | -0.121
GCAGGGCA | -0.18
CAAGGGAG | 0.062
CAGCAATG | -0.198
ATCTCGTG | 0.193
AACGACTA | 0.372
CACGAATA | 0.117
ATCGTTCC | 0.478

Sequence | PBM E-score
AAGTTGGT | 0.0141
GTTAAGCA | -0.0308
ACGAGGGA | 0.41
ATGTCGTC | 0.0394
AAACGAGC | 0.482
AGTGCCAA | -0.0554
ACCCTCGC | 0.194
GCAAACAA | 0.0626
AGTATACT | 0.102
AGCCGTAT | 0.315
CGTACACA | 0.402
GGCTACCA | -0.2
GGGAACCA | -0.215
GCGGCACC | -0.0132
CCCTCGTA | 0.477
CATCAGAG | -0.126
CTCCGTAA | 0.187
CGTACAGC | 0.427
ACCTAAAT | 0.112
CAGGAACA | -0.0447
CAAGGACA | -0.247
CGTATACC | 0.469
CCGAACGA | 0.357
AACATACG | 0.373
TAGTCCAA | -0.157

Sequence | PBM E-score
CCACGAAG | 0.0223
CGCGTACA | 0.269
GTATCGTA | 0.421
AGACCCGC | -0.00174
TCCGCCAA | -0.121
GGTATATA | 0.168
CTAACCGC | 0.0805
CATACGCG | 0.269
CACGATGG | 0.0647
TCCTGAAA | -0.00548
AGTACGTC | 0.0542
CCGAGTAG | 0.0401
TGTACGAA | 0.48
CATTTACC | -0.0682
GGCTCCTA | -0.159
CTCCGTTA | 0.0433
TCTTACCA | 0.061
AATAAACG | 0.41
CGATGGAA | 0.0222
AAACGAGA | 0.463
ATACGACC | 0.473
CGTTACGA | 0.403
CCCATTAG | -0.248
AGCGACAT | 0.214
CCGCGCTA | 0.0135

Sequence | PBM E-score
GTAAACGA | 0.485
GTGGCAAA | -0.187
GCTTACGA | 0.386
AATATACG | 0.461
CATATACA | 0.0321
TAATACGA | 0.437
ACTGCTGA | -0.19
CCCGTAAA | 0.32
ACCGATAT | 0.138
GAAACGGA | 0.256
TAGGGATA | -0.165
AGATTCCT | -0.227
GGTTACGA | 0.381
CAACGATG | 0.207
ACGAACCA | 0.391
ATCCCACA | -0.176
AGGCTCAG | -0.211
GGCTCGGA | 0.0976
GCGTTTAC | 0.227
CCGACCAA | 0.105
AACGAGCC | 0.442
GCGAACCA | 0.146
AATCGTTA | 0.269
AAGCCGAG | 0.0901
TACGAAAA | 0.423

Sequence | PBM E-score
AGTACGAA | 0.42
AGCCTTAC | -0.108
AGTACAAG | 0.0646
ACCGAGCG | 0.292
CAGGAAAA | -0.019
GCATAGGC | -0.178
AACGAAGA | 0.421
GACCTACA | -0.18
GGTTCCTA | -0.128
CACGAAGC | 0.0604
ACACGGTG | -0.0453
AATAAACT | -0.0489
AGAGTACG | 0.257
CAGCGAGA | 0.0257
CGATAAAC | 0.259
TCATACCA | -0.0984
AAAACTCG | 0.182
AGAAATAA | -0.0747
AGAGGCCA | -0.203
